This passage reports enhancement results from PubChem BioAssay AID493056 (National Center for Advancing Translational Sciences (NCATS), 2011).

Out of some 360,000 compounds screened, about 2,400 (0.67%) were called active. No stated cut-off is given here; in the data, active means enhancement above about 30%; inactive means the rest. The list comes from a sample in which actives are over-represented; it also holds similar structures and randomly drawn compounds.

For the assay, the target named is Thyrotropin-releasing hormone receptor (Homo sapiens) (UniProt P34981). Description: qHTS for Small Molecule Agonists and Allosteric Enhancers of Human TRH Receptor: Primary Screen for Enhancers. Further: 0% is about no effect. To be noted: TRHR cells, fluo-8 calcium fluorescence, EC20 TRH enhancement; at 2 µM; hits give high values. An outline of the steps: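 TRHR-expressing cells loaded with fluo-8 calcium dye were read kinetically (ex 480/em 530) during compound addition, then stimulated with an EC20 of TRH (10 nM final). Enhancement of the Gq-mediated intracellular calcium response was scored.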
Sequence of Thyrotropin-releasing hormone receptor (Homo sapiens) (P34981 whole entry, looked up): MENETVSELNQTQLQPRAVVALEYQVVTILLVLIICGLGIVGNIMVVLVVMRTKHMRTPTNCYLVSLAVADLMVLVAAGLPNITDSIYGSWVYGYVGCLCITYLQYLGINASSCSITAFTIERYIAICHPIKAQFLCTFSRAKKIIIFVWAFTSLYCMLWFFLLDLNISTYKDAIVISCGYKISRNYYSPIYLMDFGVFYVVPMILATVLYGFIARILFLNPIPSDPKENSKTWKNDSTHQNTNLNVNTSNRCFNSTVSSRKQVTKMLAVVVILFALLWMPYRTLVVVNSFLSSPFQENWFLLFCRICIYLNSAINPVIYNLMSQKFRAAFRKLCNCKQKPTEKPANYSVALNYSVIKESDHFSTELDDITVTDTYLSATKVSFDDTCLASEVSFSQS
On the technique in general: Quantitative high-throughput screening tests each substance at several concentrations.
As for `CC(C)(C)CN1CCNC(=O)C1CC(=O)NC1Cc2ccccc2C1` (stereo not given), the enhancement is -4.71% (inactive).
Take `COc1ccccc1Nc1nc(N)nc(N)c1S(=O)(=O)c1ccccc1`: the enhancement is 2.56% (inactive).
The same measure for `CCOC(=O)C1CCC(CN(Cc2ccc(OC)cc2)S(=O)(=O)c2ccc(F)c(C(=O)Nc3cc(C)ccc3C)c2)CC1` (stereo not given): -3.18% (inactive); for `N#Cc1ccccc1Cn1cnc2nc3c(cc2c1=O)CCCC3`: 2.65% (inactive).
The same measure for `CCOc1ccc(NC(=O)CSc2c3c(nc4ccccc24)CCCC3)cc1`: -3.93% (inactive); for `Cc1ccc(S(=O)(=O)N2CCC(N3CCCCCC3)CC2)cc1`: 26.1% (inactive).
Take `COc1ccc(CCn2ccc(O)c(Cc3ccc(Cl)cc3Cl)c2=O)cc1OC`: the enhancement was 54.5% (active).
The same measure for `O=S(=O)(c1ccccc1)c1nc(-c2ccccc2F)oc1NCc1cccnc1`: 0.0883% (inactive); for `O=C(Nc1ccccc1N1CCOCC1)c1ccncc1`: 6.76% (inactive); for `CC1COc2ccccc2N1S(=O)(=O)c1ccccc1` (stereo not given): -5.39% (inactive).
The same measure for `COc1ccc(Cl)cc1NC(=O)C(C)Sc1nc2c(c(=O)[nH]1)CCCC2` (stereo not given): 0.18% (inactive); for `CCC(=O)Nc1ccccc1C(=O)N1CCN(Cc2ccccc2)CC1`: 8.38% (inactive).
The same measure for `N#Cc1c(N)nc2c3c(sc(=N)c2c1N)NC(=O)CC3c1ccccc1Cl` (stereo not given): 2.83% (inactive); for `Cc1ccc(S(=O)(=O)N2CCN(C)CC2)cc1`: 33.6% (active); for `COc1ccc2c(c1)C=C(C(=O)NCc1cc(Br)ccc1OC)CO2`: -3.71% (inactive).
As to `CCOc1ccc(C2C(C(=O)Nc3ccc(Cl)cc3)=C(C)Nc3nc(C(F)(F)F)nn32)cc1` (stereo not given), the enhancement is 10.8% (inactive).
The same measure for `COc1cccc(CNC(=O)Cn2ncn3c(cc4ccccc43)c2=O)c1`: 4.48% (inactive).
In the case of `CC(C)Cn1c(C2CC(=O)N(c3ccccc3Cl)C2)nc2ccccc21` (stereo not given), the enhancement is -0.635% (inactive).
The same measure for `Cc1ccc(NC(=O)CN2c3ccccc3S(=O)(=O)c3ccccc32)cc1F`: 10.5% (inactive); for `COc1ccc(S(=O)(=O)c2cn(C)c3cc(N4CCCCC4)c(F)cc3c2=O)cc1`: 7.82% (inactive).
The same measure for `Cc1c(CN2CCC(CO)(CCOc3ccccc3)CC2)[nH]c2ccc(Cl)cc12`: 35.6% (active).
`CCOC(=O)c1ccc(COC(=O)CCc2nc(-c3ccccc3)c(-c3ccccc3)o2)cc1`: the enhancement was 31.7% (active).
The same measure for `CCc1nnc(NC(=O)CCC(=O)N2CCN(c3cc(C)ccc3C)CC2)s1`: 10.6% (inactive); for `O=C(CSc1nccn1Cc1ccc(F)cc1)NCc1ccccc1`: 1.55% (inactive).
The same measure for `CN(C)c1ccc(NC(=O)CSc2nc(-c3ccco3)cc(C(F)(F)F)n2)cc1`: 10.8% (inactive).
The same measure for `CCOC(=O)c1ccccc1NC(=O)CCc1c(C)nc2c(c1C)c(=O)n(C)c(=O)n2C`: -7.61% (inactive); for `O=C(NCc1ccccc1)C1CCCN(S(=O)(=O)c2cccs2)C1` (stereo not given): 4.34% (inactive); for `O=c1[nH]c2cccnc2n(CCNc2ncc(C(F)(F)F)cc2Cl)c1=O`: 48.4% (active).
As for `CSc1ncc(C(=O)NCc2ccccc2Cl)c(C(F)(F)F)n1`, the enhancement is -4.14% (inactive).
The same measure for `COc1cc(OC)c(NC(=O)c2cnc(N3CCCC3)nc2C)cc1Cl`: 0.561% (inactive); for `Cc1nn(C)cc1N1C(=O)c2cccc3c(N)ccc(c23)C1=O`: 30% (active); for `CCc1nn(CC(=O)N2CCN(c3cccc(C(F)(F)F)c3)CC2)c(=O)c2cc3occc3n12`: 6.05% (inactive).
The same measure for `COC(=O)c1ccccc1NC(=O)c1ccc(C#N)cc1`: 6.65% (inactive).
The same measure for `Cc1ccc(S(=O)(=O)c2nc(-c3cccs3)oc2NCc2cccnc2)cc1`: -3.44% (inactive); for `O=c1[nH]n2c(=O)c3c([nH]c2c1N=Nc1ccccc1)CCC3`: 31.1% (active).
As for `Cc1cc(NS(=O)(=O)c2ccc3oc(=O)c4ncn(C)c4c3c2)ccc1Br`, the enhancement was -12.1% (inactive).
The same measure for `COc1ccc(Cc2n[nH]c(=S)n2NC(=O)Nc2ccc(C)cc2)cc1`: -6.6% (inactive); for `Cc1ccc(O)c(NC(=O)c2cc(-c3ccc(F)cc3)no2)c1`: -8.05% (inactive); for `CCc1ccc(NC(=O)c2cc3c(=O)n(Cc4cccnc4)ccc3nc2C)cc1`: 3.22% (inactive).
The same measure for `CCn1c(SCC(=O)N(C)C2CCS(=O)(=O)C2)nnc1-c1cccs1` (stereo not given): 2.93% (inactive); for `COc1c(Cl)cc(C(=O)N(Cc2ccccc2F)C2CCS(=O)(=O)C2)cc1Cl` (stereo not given): 34% (active); for `O=C(NCCCNCc1ccccc1)c1ccc(/C=N/O)nc1`: 15.9% (inactive).
Consider `N#Cc1nc(Nc2cccc(Cl)c2)nc(NC2CCCC2)n1`, for which the enhancement is -7.23% (inactive).
The same measure for `O=S(=O)(c1ccc2c(c1)OCCO2)N1CCN(S(=O)(=O)c2cc(F)ccc2F)CC1`: 6.77% (inactive); for `CCS(=O)(=O)c1nc(S(=O)(=O)c2ccc(C)cc2)c(NCc2ccc(Cl)cc2)s1`: 0.719% (inactive).
With `COc1ccc(NC(=O)Cn2c(=O)n(CCC(C)C)c(=O)c3cccnc32)cc1Cl`, the enhancement is 5.35% (inactive).
The same measure for `Cc1ccc(-n2nc(CO)c(C(=O)NCCc3ccccc3)n2)cc1`: -1.1% (inactive); for `COC(=O)c1cccc(Cn2nnc3sc4c(c3c2=O)CCC(C(C)(C)C)C4)c1` (stereo not given): -1.23% (inactive); for `CCOC(=O)c1ccc(NC(=O)c2ncn(-c3ccccc3)n2)cc1`: -1.95% (inactive).
Consider `O=C(/C=C/c1ccc(Cl)c([N+](=O)[O-])c1)c1cccnc1`, for which the enhancement was 36.2% (active).
The same measure for `CCC(C)NC(=O)Cn1c(=O)n(-c2ccc(Cl)cc2)c(=O)c2c3c(sc21)CCCC3` (stereo not given): 2.95% (inactive); for `O=C(Cc1ccccc1)Nc1sc2c(c1C(=O)Nc1ccc(Br)cc1)CCC2`: 1% (inactive).
The same measure for `CCC(=O)N1c2ccccc2CC1C(=O)N1CCN(c2ccccc2)CC1` (stereo not given): -2.98% (inactive); for `COc1ccccc1-c1nnc(SCC(N)=O)o1`: 0.976% (inactive); for `CC(C)(C)n1nc2c(c1NC(=O)c1cc3ccccc3o1)CSC2`: 1.55% (inactive).
The same measure for `CC(NC(=O)c1ccc(N2CCNCC2)c([N+](=O)[O-])c1)C12CC3CC(CC(C3)C1)C2` (stereo not given): 31.1% (active); for `COc1ccc(NC(=O)C2CCCN(S(=O)(=O)c3cccc4nonc34)C2)cc1Cl` (stereo not given): -6.01% (inactive).
`Cn1c(=O)c2c(SCC(=O)NCC3CCCO3)nc(-c3ccccc3F)nc2n(C)c1=O` (stereo not given): the enhancement is -1.86% (inactive).
The same measure for `O=C(Nc1nnc(-c2ccc(Cl)cc2)o1)c1ccccc1Br`: 1.12% (inactive); for `CCCCN(C(=O)C(CCSC)N1C(=O)c2ccccc2C1=O)c1c(N)n(CCC)c(=O)[nH]c1=O` (stereo not given): -0.146% (inactive).
The same measure for `O=C(c1ccc(OC2CCN(C/C=C/c3ccc(F)cc3)CC2)cc1)N1CCCCC1`: 0.691% (inactive); for `CCOC(=O)C1CCN(C(=O)C2(NC(=O)Nc3cccc(F)c3)CCCCC2)CC1`: 34.3% (active).
As to `CCOC(=O)C1CCN(C(=O)Nc2cccc(OC)c2)CC1`, the enhancement is -1.73% (inactive).
The same measure for `CCOc1ccc(NC(=O)COc2ccc(C(=O)NC3CCCc4ccccc43)cc2OC)cc1` (stereo not given): 3.25% (inactive); for `CCOc1ccc(NC(=O)COc2ccc(C(=O)N3CCC(C(N)=O)CC3)cc2OC)cc1`: 1.2% (inactive); for `CCOC(=O)c1ccc(N2C(=O)c3[nH]nc(-c4ccccc4)c3C2c2ccc(C(C)C)cc2)cc1` (stereo not given): 7.37% (inactive).
For the compound `COC(=O)/C(C#N)=C/c1occc1C`, the enhancement was 32.7% (active).
The same measure for `O=C(Cn1cnc2ccccc2c1=O)NCC1COc2ccccc2O1` (stereo not given): 38.9% (active).
As for `Cc1cc(-c2ccc(C)c(S(=O)(=O)N3c4ccccc4CC3C)c2)on1` (stereo not given), the enhancement was 0.217% (inactive).
The same measure for `Cc1nnc(SCC(=O)Nc2cccc(N)c2)n1-c1ccccc1`: 3.5% (inactive); for `Cc1c(CNC2CCCCC2)c(C(=O)O)c(C)n1Cc1cccc(Cl)c1`: -4.62% (inactive).
The same measure for `CCCNC(=O)c1ccc(N2CCC3(CC2)CC(c2ccc(Cl)cc2)=NO3)c([N+](=O)[O-])c1`: 0.894% (inactive); for `CCOC(=O)c1cc(NC(=O)c2ccc(F)cc2)c(=O)n2c1oc1ccccc12`: -6.78% (inactive); for `CCCOc1ccc(Cc2c(O)nc(SC)[nH]c2=O)cc1C`: 40.1% (active).
With `Cc1c(Cl)cccc1NC(=O)c1noc2c1CCCC2`, the enhancement is 7.16% (inactive).
